PubChem BioAssay AID485270 (The Scripps Research Institute Molecular Screening Center, 2010)
Among all 330,000 compounds or so, about 5,800 (1.8%) were called active. The list comes from a sample in which actives are over-represented; it also holds similar structures and randomly drawn compounds. Unmarked numbers belong to inactive results. Cut-off read from the data, not from the text of the source: active = inhibition mostly above about 38% (no sharp cut-off); inactive = mostly below about 40%.

Each compound was assayed against Orexin/Hypocretin receptor type 1 (Homo sapiens) (UniProt O43613) (assay: antagonists of human orexin 1 receptor (OX1R) (AID 485270;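 note: 0% = agonist challenge alone and 100% = reference antagonist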)). Details: OX1R-expressing cells, FRET antagonist read-out; at 6.6 µM; stronger effect = higher value.
Chain of Orexin/Hypocretin receptor type 1 (Homo sapiens) (O43613 whole entry, looked up): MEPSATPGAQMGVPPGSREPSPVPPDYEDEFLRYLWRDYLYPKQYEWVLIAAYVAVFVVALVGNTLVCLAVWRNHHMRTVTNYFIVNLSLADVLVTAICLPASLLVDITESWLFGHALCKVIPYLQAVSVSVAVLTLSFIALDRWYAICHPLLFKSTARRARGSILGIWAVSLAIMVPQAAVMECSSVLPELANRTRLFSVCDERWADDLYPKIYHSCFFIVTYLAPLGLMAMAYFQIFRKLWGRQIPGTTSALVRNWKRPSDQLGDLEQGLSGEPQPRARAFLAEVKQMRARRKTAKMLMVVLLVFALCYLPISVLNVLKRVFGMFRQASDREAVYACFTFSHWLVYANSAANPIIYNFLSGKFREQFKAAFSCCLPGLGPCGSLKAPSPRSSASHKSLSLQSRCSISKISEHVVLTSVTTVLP

Compound | inhibition
O=C(Nc1ccccc1F)c1ccc2c(c1)OCO2 | 0.6%
NS(=O)(=O)c1cccc(NC(=O)COC(=O)c2cc([N+](=O)[O-])ccc2N2CCCC2)c1 | 14.8%
CC(C)(C)OC(=O)C[C@@H]1C/C=C\C[C@@H](CC(=O)N[C@H](CO)Cc2ccccc2)C(=O)NC[C@@H](c2ccccc2)OC1=O | 8.95%
O=C(CSc1nnc(-c2c[nH]c3ccccc23)o1)c1ccccc1 | 29.7%
Cc1ccccc1SCC(=O)OCC(=O)N1CC(=O)Nc2ccccc21 | 0.4%
COC(=O)[C@]1(Cc2ccccc2)N[C@H](CN(C)S(=O)(=O)c2ccc(F)cc2)[C@@H]2C(=O)N(Cc3ccccc3)C(=O)[C@@H]21 | 15.4%
O=S(=O)(NCC1CN(S(=O)(=O)c2ccc3c(c2)OCCO3)C1)c1c(F)cccc1F | 3.02%
COc1cccc(CNS(=O)(=O)c2ccc3c(c2)CC(C)N3C(C)=O)c1 (stereo not drawn) | 19.3%
O=C(CC(O)(C(F)(F)F)C(F)(F)F)Nc1ccc(Cl)c(Cl)c1 | 68.7% (active)
CC(NC(=O)COC(=O)c1ccc2ccccc2n1)c1ccccc1 (stereo not drawn) | 15.5%
CCCN=C1N(C)C[C@@H]2[C@@H]3C(=O)N(Cc4ccccc4)C(=O)[C@@H]3[C@](C)(C(=O)OC)N12 | 3.52%
Oc1ccc(N=Cc2c(O)ccc3ccccc23)cc1 | 54.4% (active)
C=CCNC(=O)c1ccc2c3n(nc2c1)-c1ccc(C)cc1CO3 | 75% (active)
Cc1cc(NC(=O)CSc2nccn2-c2ccc([N+](=O)[O-])cc2)no1 | 70.4% (active)
Cc1cccc(NC(=O)c2ccc(S(=O)(=O)N(C)c3ccccc3)cc2)n1 | 9.18%
Cc1c(CN2CC[C@@H](N3CCN(c4ccccn4)CC3)[C@H](O)C2)[nH]c2ccc(F)cc12 | -1.02%
O=C1c2ccccc2C(=O)c2c1cccc2N1CCN(Cc2ccccc2)CC1 | 14.2%
O=C(Nc1ccccc1)N1CCN(C(=O)Nc2ccccc2)CC1 | 7.94%
CCOC(=O)CSc1nnc(-c2ccc([N+](=O)[O-])cc2)o1 | 58.6% (active)
CSCCC1NC(=O)N(CC(=O)Nc2cccc(S(=O)(=O)N3CCCCCC3)c2)C1=O (stereo not drawn) | 12.6%
S=C(NC1CCCCC1)NN1CCOCC1 | 18.3%
COc1ccc(OC)c(NC(=O)COC(=O)Cc2ccsc2)c1 | 5.5%

Compound | inhibition
O=C(COC(=O)c1ccc(F)cc1)Nc1ccc2c(c1)OCO2 | 7.07%
O=C(COC(=O)c1cc[n+]([O-])cc1)Nc1ccc(Cl)c(C(F)(F)F)c1 | 8.49%
O=[N+]([O-])c1ccc(NCCCO)c(C(F)(F)F)c1 | 28.9%
O=C(N[C@H]1C/C=C\C(c2ccc(F)cc2)N(Cc2ccccc2)C(=O)C1)OCC1c2ccccc2-c2ccccc21 (stereo partly drawn) | 14.6%
CC1=NN(c2ccccc2)C(=O)C1C(=O)c1ccc([N+](=O)[O-])cc1 (stereo not drawn) | 33.4%
CCOC(=O)CSC1=N/C(=C/c2ccc(-n3cncn3)cc2)C(=O)N1C(C)=O | 64.5% (active)
CCn1c(SCC(=O)c2ccc(Cl)s2)nnc1-c1cccs1 | 26.9%
COCCN(Cc1nc(-c2ccc(C(F)(F)F)cc2)no1)C(C)C | -2.95%
O=C(c1ccc(N2CCOCC2)c([N+](=O)[O-])c1)N1CCN(c2ccccc2F)CC1 | 7.32%
CCCC/C(C)=N/NC(=O)NC1CCCCC1 | 10.5%
O=C(CN1C(=O)NC(Cc2c[nH]c3ccccc23)C1=O)Nc1ccccc1C(F)(F)F (stereo not drawn) | 3.6%
Cc1noc(C)c1S(=O)(=O)N(C)C[C@H]1Oc2c(NC(=O)Nc3ccc4c(c3)OCO4)cccc2C(=O)N([C@H](C)CO)C[C@@H]1C | 2.76%
Nn1c(SCC(=O)Nc2ccc3c(c2)CCC3)nnc1C1CC1 | 10.2%
CC(C)c1nnc(NC(=O)C2CCCN2S(=O)(=O)c2ccc(Cl)cc2)s1 (stereo not drawn) | 39.3%
Cc1ccc2c(c1)C(c1ccccc1)N(C(=O)c1ccc(S(=O)(=O)N3CCOCC3)cc1)CC(=O)N2 (stereo not drawn) | 7.06%
COc1ccc(C)cc1NC(=O)CCS(=O)(=O)c1cccc2nonc12 | 48.1%
COCCCNC(=S)NC(=O)c1ccc([N+](=O)[O-])cc1 | 89.6% (active)
Cc1c(NC(=S)Nc2ccccc2)c(=O)n(-c2ccccc2)n1C | 6.12%
O=c1[nH]c(-c2ccccc2)c(-c2ccccc2)[nH]1 | 8.25%
Cc1ccc(NS(=O)(=O)c2c(C)[nH]c(C)c2C(=O)N2CCCCC2)c(C)c1 | 21.7%
O=C(Nc1ccccn1)C1CCN(S(=O)(=O)c2ccc3c(c2)OCCO3)CC1 | -0.64%
CNC(=O)c1cc2c(ccc3ccccc32)oc1=N | 50.1%

Compound | inhibition
O=c1[nH]c(-c2cccs2)nc2ccccc12 | 42.7%
COC(=O)Cn1c2ccc(C)cc2c2nc(C)sc21 | 11.6%
COc1cc(/C=C/C(=O)OCC(=O)NCCCc2ccccc2)ccc1O | 5.75%
Cc1ccc(NC(=O)c2sccc2C)cc1[N+](=O)[O-] | 14.5%
Cc1ccc2c(c1)nnc1nnc(SCC(=O)O)n12 | 89.5% (active)
Cc1ccc(NC(=O)CSc2nnc(CNC(=O)c3ccccc3F)o2)cc1Cl | 13.1%
Nc1ncnc2c1ncn2[C@@H]1O[C@H](CNCc2cccn2-c2nccs2)[C@@H](O)[C@H]1O | 5.52%
CC(=O)c1ccc2c(c1)OCCOCCOc1ccc(C(C)=O)cc1OCCOCCO2 | 0.66%
CCNC(=S)N1CCN(S(=O)(=O)c2ccc(Cl)s2)CC1 | 13.3%
C[C@H](CO)N1C[C@H](C)[C@@H](CN(C)Cc2ccc(-c3ccccc3)cc2)Oc2ccc(NC(=O)Cn3cnnn3)cc2C1=O | -2.89%
COc1ccc(NC(=O)Nc2cccc3cccnc23)cc1 | 40% (active)
CCN(CC)c1ccc(C(=O)c2cnc(/N=C/N(C)C)s2)cc1 | 66.5% (active)
COc1cccc(CNC(C)C(=O)Nc2ccc(S(=O)(=O)N3CCCC3)cc2)c1 (stereo not drawn) | 2.03%
CCOC(=O)C1CCN(c2ccc(C(=O)O)cc2[N+](=O)[O-])CC1 | 57.8%
O=C(Nc1ncc([N+](=O)[O-])s1)C1COc2ccccc2O1 (stereo not drawn) | 57.4% (active)
COc1ccc(S(=O)(=O)N(C)C[C@@H]2Oc3ccc(NS(=O)(=O)c4cn(C)cn4)cc3C(=O)N([C@@H](C)CO)C[C@@H]2C)cc1 | 1.11%
COc1ccc2[nH]c3c(c2c1)CCN1C(=O)C(CC(=O)NCc2cccc(C(F)(F)F)c2)C[C@H](C(=O)N2CCOCC2)[C@@]31C (stereo partly drawn) | 13%
CCc1nnc(NC(=O)CSCc2cc(=O)n3cc(C)sc3n2)s1 | 8.1%
Cc1c(C(=O)N2CC(C)OC(C)C2)sc2nc(-c3ccccc3)cn12 (stereo not drawn) | 19.5%
COc1ccc(S(=O)(=O)N(C)C[C@H]2Oc3c(NC(=O)Nc4ccc5c(c4)OCO5)cccc3C(=O)N([C@H](C)CO)C[C@@H]2C)cc1 | 6.37%
CCn1c(=N)c(C(=O)NCCCOC)cc2c(=O)n3cccc(C)c3nc21 | 141% (active)
Cc1cccc([C@H]2[C@@H]3C=CC[C@@H](C)[C@@H]3C(=O)N2Cc2ccccc2)c1 | 23.4%

Compound | inhibition
O=C(CNC(=O)Cc1ccccc1)N=Nc1c(O)[nH]c2ccc(Br)cc12 | 8.32%
Cc1ccc(S(=O)(=O)N2CCCCC2)cc1NC(=O)CCNC(=O)c1ccccc1 | 2.26%
CC(C)N(Cc1ccccc1)C(=O)COC(=O)c1ccccc1SCC(=O)N1CCCC1 | 60.6% (active)
COc1ccc(N2C(=O)c3cccc4cccc(c34)C2=O)nn1 | 62.1% (active)
Cc1cccc(-c2noc(-c3ccc(F)cc3)n2)c1 | 1.69%
O=C(C1CC1)N1N=C2CCCCC2C1(O)C(F)(F)F (stereo not drawn) | 5.9%
COc1ccc(OC)c(NC(=O)CN(C)CCOc2ccc(Br)cc2)c1 | 38.8% (active)
CC1CCCCC1NC(=O)Cn1cnc2c1c(=O)n(C)c(=O)n2C (stereo not drawn) | 4.33%
COc1ccc(CCNC(=O)COC(=O)c2cnc(Cl)c(Cl)c2)cc1 | 8.28%
O=C(Nc1ccc(Br)cn1)c1ccc([N+](=O)[O-])cc1Cl | 13.9%
CCOc1ccc(N(CC(=O)NCc2ccc(OC)cc2)S(=O)(=O)c2c(C)noc2C)cc1 | 0.77%
O=C(Nc1cccnc1)c1ccc(Cl)cc1[N+](=O)[O-] | 22.6%
O=C(CCCOc1ccccc1)NNC(=O)c1ccc(Cl)cc1 | 2.88%
Oc1ccc(N=Nc2nccs2)c(O)c1 | 58.9% (active)
CCC(CO)Oc1cc(NC(=O)c2cccc(F)c2)c2ncn(C(C)C)c2c1 (stereo not drawn) | 10.7%
COCc1ccc(C(=O)NC2CC(C)(C)Cc3c2cnn3-c2ccc(C)cc2)o1 (stereo not drawn) | 34.1%
COc1ccc(N2CC(C(=O)NCCN3C(=O)S/C(=C\c4cccnc4)C3=O)CC2=O)c(OC)c1 (stereo not drawn) | 153% (active)
COc1ccccc1/C=N/Nc1nc(C)c(C(C)=O)s1 | 13.4%
CC(C)n1cnc2c(NCc3ccccc3)cc(OCC3CCN(C)CC3)cc21 | 19.4%
O=S(=O)([N-]c1nc2ccccc2nc1-[n+]1ccc(Cc2ccccc2)cc1)c1ccc(Br)s1 | 20.8%
CCN(C(=O)CSc1ncnc2sccc12)c1c(N)n(Cc2ccccc2)c(=O)[nH]c1=O | 42.3% (active)
O=C1N[C@H](Cc2c[nH]c3ccccc23)COC(=O)[C@H](Cc2ccc(F)cc2)C/C=C\C[C@H]1CC(=O)N(CCO)Cc1ccccc1 | -2.83%
